Tgondii IFNg – blocks Toxoplasma gondii growth in the presence of IFN-gamma; Toxoplasma gondii growth in IFN-gamma-treated host cells; active compounds read low; activity change, negative = inhibition, % (test concentration not listed); 69,000 tested, 3.8% active; AID 1259416; in the data active means activity change below about -70%, passing the limit was not always enough;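 further: host cells are HeLa cells infected with Toxoplasma gondii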
* = called active by the depositor; ! = not confirmed by another sample. This is one part of a sample in which hits are shown more often than they occur.

What do the screens show for `Cc1ccc(N2CCC3(CC2)CN(Cc2cccnc2)C(=O)CO3)nn1`?
Tgondii IFNg: 1

What do the screens show for `CN(Cc1cccc2ncccc12)Cc1cnn2cccnc12`?
Tgondii IFNg: 2

How did CCOc1ccc(N(C(=O)c2ccc(C)cc2)C2(C(=O)NCc3ccccc3)CCN(C(C)=O)CC2)cc1 do in these assays?
Tgondii IFNg: 5

Results for COc1cc(-c2ccc(=O)[nH]n2)ccc1OC(F)F ?
Tgondii IFNg: -87*

How did CCc1nc(N)c(C#N)c(-c2ccccc2)c1C do in these assays?
Tgondii IFNg: 12

What do the screens show for `O=c1cc(-c2ccccc2)oc2cc(O)ccc12`?
Tgondii IFNg: 28

How did COC(=O)c1c(NCCO)c2cccc(Cl)c2[nH]c1=O do in these assays?
Tgondii IFNg: 3

Results for c1csc(-c2nc(N3CCCCC3)ncc2-c2ccncc2)c1 ?
Tgondii IFNg: -98*

Results for Cc1ccc(NC(=O)Cn2ncc3c(N4CCN(c5ccccc5)CC4)ncnc32)cc1Cl ?
Tgondii IFNg: -54

How did O=C(Cn1cc(C(=O)NCC2(c3ccccc3)CCCC2)ccc1=O)Nc1nccs1 do in these assays?
Tgondii IFNg: 0

What do the screens show for `CC1=CC(C)(C)N(C(=O)Nc2ccccc2)c2cc(C)ccc21`?
Tgondii IFNg: 20

What do the screens show for `COc1ccc(OC)c(C(O)CN2CCCC(c3nc4ccccc4[nH]3)C2)c1` (stereo not given)?
Tgondii IFNg: 112

Results for COc1cc(C(F)(F)F)cc(C(F)(F)F)c1C(=O)NCc1cccs1 ?
Tgondii IFNg: -81*

What do the screens show for `O=C1CC2(CCN(Cc3ccc(F)cc3)C2)CN1c1ccc2c(c1)OCO2` (stereo not given)?
Tgondii IFNg: -38

How did COc1ccc(CCNc2cnn(-c3ccccc3)c(=O)c2Cl)cc1OC do in these assays?
Tgondii IFNg: -83*

How did COc1cc(-c2coc3cc(OC)c(OC)c(OC)c3c2=O)cc(OC)c1OC do in these assays?
Tgondii IFNg: 2

How did O=C(c1ccc2c(c1)OCO2)N1CCc2c([nH]c3ccccc23)C1c1ccccc1 (stereo not given) do in these assays?
Tgondii IFNg: -98*

What do the screens show for `CCOc1ccc(N(Cc2nc(-c3ccc(C)cc3)oc2C)S(=O)(=O)c2ccccc2)cc1`?
Tgondii IFNg: 15

How did CCOC(=O)C1CCN(C2CCN(c3cccc(NS(=O)(=O)c4ccc(F)cc4)c3)CC2)CC1 do in these assays?
Tgondii IFNg: 0

Results for Cc1ccc(S(=O)(=O)N2CCC3(CC2)Nc2ccccc2-n2cccc23)cc1 ?
Tgondii IFNg: 28

How did Cc1nnsc1C(=O)N(Cc1ccccc1)C(C)C do in these assays?
Tgondii IFNg: -6

How did CCOC(=O)CCc1nc2ccccc2[nH]1 do in these assays?
Tgondii IFNg: -27

What do the screens show for `Cc1ccc(/C=C2\C(=O)C3(C)CCC2C3(C)C)cc1` (stereo not given)?
Tgondii IFNg: 9

Results for CNCCCCc1cnc(C)c2[nH]c3ccccc3c12 ?
Tgondii IFNg: -95*

What do the screens show for `CCN(CC)c1ncc2c(NCc3ccccc3)nc(SCc3ccccc3)nc2n1`?
Tgondii IFNg: -110*

How did Cc1ccccc1CNC1=NCCNC12CCN(S(=O)(=O)c1ccc(C(C)C)cc1)CC2 do in these assays?
Tgondii IFNg: -23

How did COc1ccc(-c2nc(C)c(CCNC(=O)C(=O)Nc3ccc([N+](=O)[O-])cc3)s2)cc1OC do in these assays?
Tgondii IFNg: 55

Results for COC(=O)Nc1nc2ccc(C(=O)c3ccccc3C(=O)OC(C)C)cc2[nH]1 ?
Tgondii IFNg: -101*

Results for CC(C)Nc1ncc(-c2nccn2Cc2ccc(F)c(F)c2)cn1 ?
Tgondii IFNg: -46

How did Cc1cc2nc(C)c(CCC(=O)Nc3ncc(-c4ccccc4)n3C)c(C)n2n1 do in these assays?
Tgondii IFNg: 14

Results for CCCc1cnc(-c2ccc(C(C)N3CCOCC3)cc2)nc1 (stereo not given) ?
Tgondii IFNg: 0

What do the screens show for `CSc1ccc(C2c3[nH]c4ccccc4c3CCN2C(=O)CCc2ccccc2)cc1` (stereo not given)?
Tgondii IFNg: -61

What do the screens show for `CN(C)C(=O)c1cccc(-c2ccc(C3[C@@H]4CN(Cc5ccccc5F)C[C@H]3N4)cc2)c1` (stereo not given in full)?
Tgondii IFNg: -6

Results for COC(=O)C1=C(C)NC(C)=C(C(=O)OC/C=C/c2ccccc2)C1c1cccc([N+](=O)[O-])c1 (stereo not given) ?
Tgondii IFNg: -2

Results for Cc1ccc(-c2nnc(SCC(=O)c3ccc4c(c3)n(C)c(=O)n4C)n2C)cc1 ?
Tgondii IFNg: -98*

Results for CSc1ccc(C2c3[nH]c4ccccc4c3CCN2C(=O)c2cccc(F)c2)cc1 (stereo not given) ?
Tgondii IFNg: 15

How did CSc1sc(C(=O)N2CCc3ccccc32)cc1S(=O)(=O)C(C)C do in these assays?
Tgondii IFNg: 33

What do the screens show for `COc1ccc(-n2cccn2)c(CN2CCOCC(CN(C)C)C2)c1` (stereo not given)?
Tgondii IFNg: 1

Results for CC(C)COCC(CN(Cc1ccccc1)c1ccccc1)N1CCCC1 (stereo not given) ?
Tgondii IFNg: -76*!

What do the screens show for `Cc1ccc(NC(=O)CN2C(=O)CCc3cc(S(=O)(=O)N4CCC(C)CC4)ccc32)cc1Cl`?
Tgondii IFNg: -103*

What do the screens show for `CCC(=O)Nc1cccc(C(=O)N2CCC[C@H]2CO)c1`?
Tgondii IFNg: 5

Results for O=C(c1cc(-n2cnnn2)ccc1O)N1CCO[C@@H]2CCCC[C@H]21 ?
Tgondii IFNg: -5

What do the screens show for `Cc1cc(C(=O)N2CCN(C3CCCCC3)CC2)cc(S(N)(=O)=O)c1C`?
Tgondii IFNg: 16

How did O=C(NCCCCc1ccccn1)c1ccccc1C1CCNC1 (stereo not given) do in these assays?
Tgondii IFNg: 1

What do the screens show for `O=C(c1cccnc1)N1CCn2cc(CN3CCCC3)nc2C1`?
Tgondii IFNg: -4

What do the screens show for `COc1ccc(-c2c(N)n[nH]c2C)cc1OC`?
Tgondii IFNg: -14

How did OCCOCCN1CCN(C2=Nc3ccccc3Sc3ccccc32)CC1 do in these assays?
Tgondii IFNg: -4

What do the screens show for `C[C@@H]1CC[C@H]2[C@@H](C)C(O)O[C@@H]3O[C@]4(C)CC[C@@H]1[C@]32OO4` (stereo not given in full)?
Tgondii IFNg: -82*

How did Cn1c(CC2CCNCC2)nnc1SCc1cc(F)ccc1Cl do in these assays?
Tgondii IFNg: 3

How did O=c1[nH]c(CN2CCCC3(CCCCC3)C2)nc2c1C1(CCCCC1)Cc1ccccc1-2 do in these assays?
Tgondii IFNg: -81*

What do the screens show for `CCn1nc(C)c(C(C)NC(=O)c2noc(C)c2Cc2c(C)noc2C)c1C` (stereo not given)?
Tgondii IFNg: 13

Results for C=CCSC1=NC2(CC(c3ccc(OC)cc3)c3ccc(O)c(C)c3O2)CC(C)(C)N1 (stereo not given) ?
Tgondii IFNg: -51

Results for O=c1[nH]c2cc3c(cc2cc1CNc1cccc2c1CCCC2)OCCO3 ?
Tgondii IFNg: 7

What do the screens show for `O=C(c1ccc(Cn2cncn2)cc1)N1CCC(N2CCCCC2)CC1`?
Tgondii IFNg: 3

How did CCc1cnc(N2CC[C@@H]3CN(c4ccc(C)nn4)CCO[C@H]3C2)nc1 do in these assays?
Tgondii IFNg: -3

What do the screens show for `O=C(O)c1cccnc1CN(Cc1ccccc1)C1CCS(=O)(=O)C1` (stereo not given)?
Tgondii IFNg: 32

What do the screens show for `Cc1ccc(S(=O)(=O)Nc2cc(C(C)(C)C)sc2C#N)cc1`?
Tgondii IFNg: 1

Screening data (PubChem)
